Test results reported in PubChem BioAssay.
The source made the active and inactive calls. Unless noted, how the calls were made is not given here.

Columns and labels:
[1] = tested on: Wnt5a (protein binding on small-molecule microarray); test: small molecules binding Wnt5a protein – biophysical, small-molecule microarray, 635/667 nm fluorescence, primary screen (AID 1142); details: 635 nm fluorescence, higher = more signal;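 further: fluorescence read at 667 nm with signal to noise per printed feature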
[2] = ATP-based viability of Huh7 replicon cells – cell-based, CellTiter-Glo luminescence, basal, 48 h, cytotoxicity control for HCV replication inhibitor project, primary screen (AID 1143); details: higher = more signal, called active from +8 up or from −8 down;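 further: Huh7 hepatoma cells carrying a hepatitis C replication reporter with no stimulus; test concentration not given here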
[3] = Pseudomonas biofilm growth suppression – PAO1 strain, BacTiter-Glo luminescence, LB-PBS, primary screen (AID 1144); details: P. aeruginosa PAO1 biofilm, 12 h, higher = more signal
[4] = basal CRE-LacZ reporter activity in PC12 – cell-based, unstimulated, primary screen (AID 1145); details: no forskolin, luminescence, 4.5 h, higher = more signal, called active from +8 up or from −8 down
[5] = forskolin-driven CRE-LacZ activity in PC12 – cell-based, CRE-LacZ reporter, forskolin-stimulated, primary screen (AID 1146); details: luminescence, 4.5 h, higher = more signal, called active from +8 up or from −8 down;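 further: PC12 cells with 6xCRE LacZ reporter stimulated by forskolin 10 µM; beta-galactosidase reporter signal reflecting CREB driven transcription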
[6] = molecular target: Streptavidin (Streptomyces avidinii) (UniProt P22629); test: compounds binding control protein streptavidin – biophysical, small-molecule microarray, 635/667 nm fluorescence, artefact control for SMM compound annotation, primary screen (AID 1147); details: higher = more signal;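 further: signal reflects streptavidin binding to arrayed compounds as a control protein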
[7] = probe aInhba binding on compound microarray – biochemical, small-molecule microarray, 635/667 nm fluorescence, primary screen (AID 1148); details: higher = more signal;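 further: score merges 667nm spot fluorescence with signal-to-noise for antibody binding to printed compounds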
Torsin-1A (Homo sapiens) [8] = molecular target: Torsin-1A (Homo sapiens) (UniProt O14656); test: TOR1A wild-type binding on microarray – cell lysate, small-molecule microarray, lysate, 635/667 nm, primary screen (AID 1149); details: COS7 hTOR1A-WT lysate, 635 nm fluorescence, higher = more signal
Torsin-1A (Homo sapiens) [9] = molecular target: Torsin-1A (Homo sapiens) (UniProt O14656); test: torsin A mutant lysate binding on microarrays – cell lysate, small-molecule microarray, COS7 lysate, 635/667 nm fluorescence, primary screen (AID 1150); details: COS7 hTOR1A mutant lysate, 635 nm fluorescence, higher = more signal;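 further: score pools 667 nm emission and signal to noise measuring lysate protein binding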
[10] = tested on: Sonic hedgehog protein (Shh); test: Sonic hedgehog microarray binding compounds – biochemical, small-molecule microarray, 635/667 nm fluorescence, primary screen (AID 1151); details: 635 nm fluorescence, higher = more signal;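 further: Shh protein binding to compounds spotted on small-molecule microarray slides; score combines spot fluorescence intensity with signal-to-noise across triplicate slides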
[11] = optical density shifts of acrAB sulA E. coli – strain DRC41, OD650, 48 h, E. coli filamentation inducer project, primary screen (AID 1152); details: higher = more signal, called active from +8 up or from −8 down;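 further: E. coli MC1000 strain DRC41 lacking acrAB efflux pump and sulA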
[12] = probe aLefty1 binding on compound microarray – biochemical, small-molecule microarray, 635/667 nm fluorescence, primary screen (AID 1153); details: higher = more signal;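 further: score merges spot fluorescence with signal-to-noise ratio from the scanned slide images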
[13] = plasmodial surface anion channel blockers, osmotic lysis – cell-based, P. falciparum Indochina, OD700, 1 h, primary screen (AID 1154); details: P. falciparum Indochina infected RBC osmotic lysis, higher = more signal, called active from +8 up or from −8 down
[14] = plasmodial surface anion channel blockers, osmotic lysis – cell-based, P. falciparum Indochina, OD700, 2 h, primary screen (AID 1155);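 further: lysis reports solute entry through the parasite surface anion channel PSAC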; details: P. falciparum Indochina infected erythrocytes, higher = more signal, called active from +8 up or from −8 down
[15] = changes in parasitized red cell lysis, either direction – P. falciparum Indochina, OD700, 3 h, PSAC antagonist project, primary screen (AID 1156); details: P. falciparum-infected erythrocytes, osmotic lysis, higher = more signal, called active from +8 up or from −8 down
[16] = plasmodial surface anion channel blockers, osmotic lysis – cell-based, P. falciparum Indochina, OD700, 18 h, primary screen (AID 1157); details: P. falciparum Indochina infected erythrocytes, osmotic lysis OD700, 18 h; higher = more signal, called active from +8 up or from −8 down
[17] = S6 kinase pathway phospho-S6 level changes – cell-based, A549, cytoblot, luminescence, serum-stimulated, primary screen (AID 1158); details: 5 h, higher = more signal;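 further: serum-stimulated A549 lung adenocarcinoma cells; signal is phosphorylated S6 detected by cytoblot immunostaining with HRP secondary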
[18] = molecular target: NADPH oxidase 2 (Homo sapiens) (UniProt P04839); test: compounds shifting NOX2 Amplex Red fluorescence – cell-based, HEK293-NOX2, PMA-stimulated, NOX inhibitor project, primary screen (AID 1159); details: 45 min, higher = more signal, called active from +8 up or from −8 down; further: test concentration not given here
[19] = molecular target: NADPH oxidase 4 (Homo sapiens) (UniProt Q9NPH5); test: compounds shifting NOX4 Amplex Red fluorescence – cell-based, HEK293-NOX4, tetracycline-induced, NOX inhibitor project, primary screen (AID 1160); details: HEK293-NOX4, Amplex Red H2O2 fluorescence, 45 min; higher = more signal, called active from +8 up or from −8 down
[20] = molecular target: NADPH oxidase 5 (Homo sapiens) (UniProt Q96PH1); test: compounds shifting NOX5 Amplex Red fluorescence – cell-based, HEK293-NOX5, NOX inhibitor project, primary screen (AID 1161); details: HEK293-NOX5, ionomycin, 45 min, higher = more signal
Chain of NADPH oxidase 5 (Homo sapiens) (Q96PH1 whole entry, looked up): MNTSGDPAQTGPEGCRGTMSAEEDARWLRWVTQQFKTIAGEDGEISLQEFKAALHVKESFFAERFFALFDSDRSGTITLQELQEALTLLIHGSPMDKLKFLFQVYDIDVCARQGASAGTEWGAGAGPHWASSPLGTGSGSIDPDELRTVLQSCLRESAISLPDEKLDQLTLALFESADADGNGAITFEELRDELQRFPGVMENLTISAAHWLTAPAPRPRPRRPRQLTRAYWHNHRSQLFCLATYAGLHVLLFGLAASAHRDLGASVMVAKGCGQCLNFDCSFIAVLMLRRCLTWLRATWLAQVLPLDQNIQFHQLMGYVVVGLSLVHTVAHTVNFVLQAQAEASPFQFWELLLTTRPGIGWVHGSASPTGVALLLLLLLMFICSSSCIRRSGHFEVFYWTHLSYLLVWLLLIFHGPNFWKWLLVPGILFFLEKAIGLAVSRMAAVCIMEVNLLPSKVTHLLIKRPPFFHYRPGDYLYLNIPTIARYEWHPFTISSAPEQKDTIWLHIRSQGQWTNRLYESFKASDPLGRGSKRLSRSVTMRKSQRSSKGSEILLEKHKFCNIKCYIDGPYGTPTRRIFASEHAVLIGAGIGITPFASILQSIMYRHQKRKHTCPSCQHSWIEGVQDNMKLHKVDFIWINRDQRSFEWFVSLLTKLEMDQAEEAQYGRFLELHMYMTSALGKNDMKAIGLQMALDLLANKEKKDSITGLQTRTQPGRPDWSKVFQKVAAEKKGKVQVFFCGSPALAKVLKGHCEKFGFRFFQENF

Chain of Torsin-1A (Homo sapiens) (O14656 whole entry, looked up): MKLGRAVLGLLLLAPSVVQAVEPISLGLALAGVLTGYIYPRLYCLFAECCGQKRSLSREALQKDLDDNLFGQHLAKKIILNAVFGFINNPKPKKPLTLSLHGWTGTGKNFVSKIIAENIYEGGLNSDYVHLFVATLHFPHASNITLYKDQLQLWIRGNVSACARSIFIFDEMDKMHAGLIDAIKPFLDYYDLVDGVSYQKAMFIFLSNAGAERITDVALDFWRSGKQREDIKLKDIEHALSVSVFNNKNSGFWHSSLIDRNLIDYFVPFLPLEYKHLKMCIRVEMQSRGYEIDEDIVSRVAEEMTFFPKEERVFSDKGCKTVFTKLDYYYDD
Chain of Streptavidin (Streptomyces avidinii) (P22629 whole entry, looked up): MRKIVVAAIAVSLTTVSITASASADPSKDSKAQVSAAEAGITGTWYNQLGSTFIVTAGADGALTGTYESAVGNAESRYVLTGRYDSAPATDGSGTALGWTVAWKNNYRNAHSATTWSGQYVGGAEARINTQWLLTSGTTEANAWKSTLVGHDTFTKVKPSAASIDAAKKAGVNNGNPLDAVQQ
Chain of NADPH oxidase 4 (Homo sapiens) (Q9NPH5 whole entry, looked up): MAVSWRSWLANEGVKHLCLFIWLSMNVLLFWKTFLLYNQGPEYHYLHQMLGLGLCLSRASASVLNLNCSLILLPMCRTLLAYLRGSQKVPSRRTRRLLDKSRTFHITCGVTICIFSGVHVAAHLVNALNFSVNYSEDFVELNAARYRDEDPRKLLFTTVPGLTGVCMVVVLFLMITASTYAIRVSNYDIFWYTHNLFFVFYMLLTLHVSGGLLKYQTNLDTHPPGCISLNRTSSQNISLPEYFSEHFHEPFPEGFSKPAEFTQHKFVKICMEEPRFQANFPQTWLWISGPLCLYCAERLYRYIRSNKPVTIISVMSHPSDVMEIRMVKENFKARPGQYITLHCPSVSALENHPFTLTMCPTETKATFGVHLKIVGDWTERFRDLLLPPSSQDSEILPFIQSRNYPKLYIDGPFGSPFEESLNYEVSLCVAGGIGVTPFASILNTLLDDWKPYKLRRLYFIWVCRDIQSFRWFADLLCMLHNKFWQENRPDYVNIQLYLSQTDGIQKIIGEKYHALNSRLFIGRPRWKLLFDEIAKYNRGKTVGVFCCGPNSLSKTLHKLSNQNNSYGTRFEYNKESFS
Chain of NADPH oxidase 2 (Homo sapiens) (P04839 whole entry, looked up): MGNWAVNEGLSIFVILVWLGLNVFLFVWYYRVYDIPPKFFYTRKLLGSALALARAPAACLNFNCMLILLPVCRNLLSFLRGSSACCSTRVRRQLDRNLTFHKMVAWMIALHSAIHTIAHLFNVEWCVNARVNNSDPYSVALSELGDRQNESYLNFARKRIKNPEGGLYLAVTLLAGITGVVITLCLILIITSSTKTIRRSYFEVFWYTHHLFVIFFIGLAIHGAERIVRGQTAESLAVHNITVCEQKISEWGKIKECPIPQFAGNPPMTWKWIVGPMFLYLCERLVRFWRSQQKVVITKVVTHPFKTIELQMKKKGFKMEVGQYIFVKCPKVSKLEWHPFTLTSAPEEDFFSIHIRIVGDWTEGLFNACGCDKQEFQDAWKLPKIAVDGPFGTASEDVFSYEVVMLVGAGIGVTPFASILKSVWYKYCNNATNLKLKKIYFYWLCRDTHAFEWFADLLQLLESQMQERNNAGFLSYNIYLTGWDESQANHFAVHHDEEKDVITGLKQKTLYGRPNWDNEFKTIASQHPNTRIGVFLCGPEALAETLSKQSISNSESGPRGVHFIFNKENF

Row | Structure (SMILES) | composite z-score [1] | z-score [2] | z-score [3] | z-score [4] | z-score [5] | composite z-score [6] | composite z-score [7] | composite z-score (Torsin-1A (Homo sapiens) [8]) | composite z-score (Torsin-1A (Homo sapiens) [9]) | composite z-score [10] | z-score [11] | composite z-score [12] | z-score [13] | z-score [14] | z-score [15] | z-score [16] | z-score [17] | z-score [18] | z-score [19] | z-score [20]
1 | CO[C@H]1COC(=O)CC=C[C@@H](C)[C@H](OC)COC(=O)[C@@H]2CCCN2C(=O)CC=C[C@@H]1C | -0.0779 | 0.192 (inactive) | 0.474 (inactive) | 0.251 (inactive) | -0.759 (inactive) | -0.407 | -0.186 | 1.72 | 2.49 | 2.18 | 0.544 (inactive) | 0.114 | -0.0903 (inactive) | -0.289 (inactive) | -0.32 (inactive) | -0.0159 (inactive) | 1.14 | 0.833 (inactive) | 0.196 (inactive) | 0.0432
2 | CO[C@@H]1COC(=O)[C@H](CCSC)NC(=O)CC=C[C@@H](C)COC(=O)[C@H](C)NC(=O)CC=C[C@H]1C | 0.312 | 0.208 (inactive) | 0.0303 (inactive) | 1.97 (inactive) | -0.306 (inactive) | -0.793 | -0.103 | 1.49 | 0.152 | 1.46 | 0.675 (inactive) | -0.231 | -0.0455 (inactive) | 0.327 (inactive) | 0.033 (inactive) | 0.353 (inactive) | 0.399 | -0.906 (inactive) | -0.0183 (inactive) | 0.0788
3 | CC(C)=CCCC(C)=CCON=C1C[C@@H](O)[C@@H](O)[C@@H]2[C@@H]3C(=O)N(c4cccc(Oc5ccccc5)c4)C(=O)[C@@H]3CC[C@@H]12 | -0.102 | -4.07 (inactive) | -0.375 (inactive) | 2.51 (inactive) | 0.557 (inactive) | 0.217 | -0.128 | -0.38 | 0.0864 | 0.402 | -1.15 (inactive) | -0.0501 | 3.39 (inactive) | -0.298 (inactive) | 1.24 (inactive) | -2 (inactive) | 0.313 | -1.33 (inactive) | -0.237 (inactive) | -3.35
4 | COc1cc(O)c(C(=O)C=Cc2ccc3c(c2)OCO3)c(OC)c1 | 0.0926 | -2.56 (inactive) | 1.1 (inactive) | 0.286 (inactive) | 0.528 (inactive) | -0.379 | -0.0332 | -0.404 | -0.19 | 0.782 | -0.59 (inactive) | 0.0056 | 18.9 (active) | 2.42 (inactive) | 0.484 (inactive) | 0.885 (inactive) | -0.523 | 0.0679 (inactive) | 0.142 (inactive) | -0.0252
5 | CC(C)CON=C1C[C@@H](O)[C@@H](O)[C@@H]2[C@@H]3C(=O)N(C(C)(C)C)C(=O)[C@@H]3CC[C@H]12 | -0.147 | 0.419 (inactive) | -0.208 (inactive) | -0.116 (inactive) | 0.366 (inactive) | -0.312 | -0.125 | 0.324 | 0.329 | -0.739 | 0.288 (inactive) | -0.0162 | 0.221 (inactive) | -0.239 (inactive) | -0.814 (inactive) | -0.089 (inactive) | -0.382 | 1.47 (inactive) | 0.594 (inactive) | 0.325
6 | CCCCC#C[C@@H]1C=C[C@H](Oc2cc(OC)c(OC)c(OC)c2)[C@@H](COC(=O)OCC)O1 | -0.282 | -0.721 (inactive) | -0.264 (inactive) | 2 (inactive) | -0.684 (inactive) | -0.523 | -0.173 | -0.0251 | -0.361 | 0.375 | 0.525 (inactive) | -0.147 | 8.03 (active) | 0.673 (inactive) | -0.172 (inactive) | 0.0018 (inactive) | -0.153 | -1.82 (inactive) | 0.215 (inactive) | -2.66
7 | Cc1ccc(S(=O)(=O)OC[C@H]2CN3[C@H](c4ccc(Br)cc4)[C@@H](C)CC[C@H]3C(=O)O2)cc1 | 0.114 | -1.25 (inactive) | -1.43 (inactive) | 2.01 (inactive) | 0.535 (inactive) | 0.487 | -0.128 | 0.782 | 0.44 | 0.362 | 0.399 (inactive) | -0.0501 | 3.18 (inactive) | 0.57 (inactive) | 0.896 (inactive) | 0.761 (inactive) | 0.0084 | 0.407 (inactive) | 0.484 (inactive) | -0.632
8 | O=C1[C@H]2[C@H]3[C@H](O)[C@H](O)CC(=NOC[C@@H](O)COCc4ccco4)[C@H]3CC[C@H]2C(=O)N1Cc1ccccc1 | -0.0661 | -0.734 (inactive) | 0.448 (inactive) | -0.474 (inactive) | 0.479 (inactive) | -0.68 | -0.182 | 0.246 | 0.462 | 1.38 | 0.0413 (inactive) | -0.154 | 0.376 (inactive) | -0.599 (inactive) | -0.409 (inactive) | -1.53 (inactive) | 1.43 | -0.0116 (inactive) | 0.967 (inactive) | 0.0182
